Consider 23 compounds from PubChem BioAssay (NCATS).

Inconclusive results are not listed. Activity calls are given as the source filed them. Calls follow the shape of the dose curve; as a rule, active = well fitted inhibition curve with a large enough effect; inconclusive = small, poorly fitted or top-dose-only effect; inactive = flat fitted curve, though single readings scatter.

What all share (assay): qHTS profiling for inhibitors of Plasmodium falciparum proliferation (AID 504749); also: nearly all actives have a fitted effect of over 60% in size
Common to all, as to conditions: P. falciparum in erythrocytes, SYBR Green DNA, 72 h; series mostly up to 28.7 µM
On the technique in general: In qHTS, concentration-response curves come from the screen itself.

Assay [1] relates to CP335. In short, it runs like this: (§1)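 Infected RBCs, 0.3% parasitemia/2.5% Hct final; cpd 72 h, 37 C, 5% CO2; lysis buffer with saponin/triton/SYBR Green I, o/n RT dark; FI 485/535; norm. to artemisinin (0.29 uM) and DMSO.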
In assay [2] the test system is DFO2036. In short, it runs like this: as §1
Assay [3] concerns DIV14. The method, boiled down: as §1
Assay [4] relates to DIV17. In short, it runs like this:
as §1

The subject of assay [5] is DIV30. The method, boiled down: as §1
The subject of assay [6] is Dd2. In short, it runs like this:
as §1

Assay [7] deals with ECU. In short, it runs like this: as §1
For assay [8], the system named is FAB9. In short, it runs like this:
as §1

Assay [9] concerns GB4. In short, it runs like this:
as §1

For assay [10], the system named is HB3. The method, boiled down:
as §1
Potency is read from the fitted curve at half-maximal effect.

`O=C(O)Cc1csc(-c2ccc(Cl)cc2)n1`: the Potency entry in assay [1], in [2], in assay [3], in [4], in assay [5] and in assay [6] was “inactive” in each case. Also, the Potency result in assay [7], in assay [8], in assay [9] and in assay [10] was “inactive” in each case.
`CC[C@H](c1ccc(O)cc1)[C@@H](CC)c1ccc(O)cc1`: the Potency result in assay [1], in assay [2], in assay [3], in assay [4], in assay [5] and in assay [6] was “inactive” in each case. Moreover, the Potency result in [7], in assay [8], in assay [9] and in assay [10] was “inactive” in each case.
Regarding `CC(=O)Oc1ccc(C)cc1`, the Potency entry in assay [1], in assay [2], in [3], in assay [4], in assay [5] and in assay [6] was “inactive” each time. The Potency entry in assay [7], in [8], in [9] and in assay [10] was “inactive” throughout.
Regarding `Cc1cccc(C)c1NC(=O)c1ccccc1C(=O)O`, the Potency result in [1], in [2], in assay [3], in [4], in [5] and in assay [6] was “inactive” throughout. For the same compound, the Potency entry in assay [7], in [8], in assay [9] and in assay [10] was “inactive” throughout.
`O=C1C(=O)c2ccccc2C(O)=C1C1CCC(c2ccc(Cl)cc2)CC1` (stereo not given): the Potency in assay [1] is 3.2 nM (active); in assay [2], 3.2 nM (active); in assay [3], 6.4 nM (active); in assay [4], 9.1 nM (active); in assay [5] it was 5.1 nM (active); in assay [6], 3.5 nM (active). Further, the Potency is 3.2 nM (active) in [7], 3.2 nM (active) in [8], 4.1 nM (active) in assay [9] and 2.8 nM (active) in assay [10].
As for `C[C@@H](O)[C@H]1C(=O)N2C(C(=O)O)=C(S[C@@H]3CN[C@H](CNS(N)(=O)=O)C3)[C@H](C)[C@H]12`, the Potency result in assay [1], in [2], in assay [3], in assay [4], in assay [5] and in assay [6] was “inactive” throughout. In addition, the Potency entry in [7], in assay [8], in assay [9] and in [10] was “inactive” in each case.
In the case of `O=C(O)C(Cc1cc(I)c(O)c(I)c1)c1ccccc1` (stereo not given), the Potency result in assay [1], in [2], in assay [3], in assay [4], in assay [5] and in assay [6] was “inactive” each time. The Potency entry in assay [7], in assay [8], in assay [9] and in assay [10] was “inactive” each time.
Turning to `Cc1ccc(O)c([C@H](CCN(C(C)C)C(C)C)c2ccccc2)c1`, the Potency is 5360 nM (active) in assay [1]; 5010 nM (active) in assay [2]; 1350 nM (active) in [3]; 1200 nM (active) in [4]; 6010 nM (active) in assay [5]; 2510 nM (active) in assay [6]. In addition, the Potency was 3980 nM (active) in [7], 8910 nM (active) in assay [8], 1510 nM (active) in assay [9] and 7940 nM (active) in assay [10].
Consider `O=C(Nc1ncc([N+](=O)[O-])s1)c1cccs1`, for which the Potency entry in assay [1], in assay [2], in [3], in assay [4], in [5] and in assay [6] was “inactive” throughout. The Potency entry in assay [7], in assay [8], in [9] and in [10] was “inactive” throughout.
With `CCCCCCCCCCCCCCCC(=O)O`, the Potency entry in [1], in [2], in assay [3], in [4], in assay [5] and in [6] was “inactive” throughout. The Potency entry in [7], in assay [8], in [9] and in assay [10] was “inactive” throughout.
`CC(=O)NO`: the Potency entry in assay [1], in assay [2], in assay [3], in [4], in [5] and in [6] was “inactive” throughout. Besides, the Potency result in assay [7], in assay [8], in assay [9] and in [10] was “inactive” in each case.
For `CC1=C(C(=O)O)N2C(=O)[C@@H](NC(=O)[C@H](N)c3ccccc3)[C@H]2SC1`, the Potency result in assay [1], in assay [2], in assay [3], in assay [4], in assay [5] and in [6] was “inactive” each time. Also, the Potency result in [7], in assay [8], in assay [9] and in assay [10] was “inactive” each time.
As for `CCCCCCCCCCCCCCCCO`, the Potency result in [1], in assay [2], in [3], in assay [4], in assay [5] and in assay [6] was “inactive” throughout. The Potency entry in assay [7], in [8], in assay [9] and in [10] was “inactive” throughout.
For the compound `O=C1C(CCS(=O)c2ccccc2)C(=O)N(c2ccccc2)N1c1ccccc1` (stereo not given), the Potency result in [1], in [2], in assay [3], in assay [4], in assay [5] and in [6] was “inactive” each time. For the same compound, the Potency entry in assay [7], in [8], in [9] and in assay [10] was “inactive” in each case.
In the case of `Nc1ccc(S(=O)(=O)NCc2ccccc2)cc1`, the Potency result in [1], in assay [2], in assay [3], in assay [4], in assay [5] and in [6] was “inactive” each time. In addition, the Potency entry in assay [7], in [8], in assay [9] and in assay [10] was “inactive” in each case.
`NS(=O)(=O)Cc1noc2ccccc12`: the Potency result in assay [1], in assay [2], in assay [3], in assay [4], in assay [5] and in assay [6] was “inactive” each time. Besides, the Potency result in assay [7], in assay [8], in assay [9] and in assay [10] was “inactive” each time.
Take `COc1ccccc1N1CCN(CCCCNC(=O)c2ccc(-c3ccc(C(C)=O)cc3)cc2)CC1`: the Potency entry in assay [1], in assay [2], in [3], in assay [4], in assay [5] and in assay [6] was “inactive” each time. For the same compound, the Potency entry in [7], in assay [8], in assay [9] and in [10] was “inactive” in each case.
With `O=C(O)CCC(=O)Nc1ccc(S(=O)(=O)Nc2nccs2)cc1`, the Potency result in assay [1], in assay [2], in [3], in assay [4], in assay [5] and in assay [6] was “inactive” throughout. The Potency entry in [7], in assay [8], in assay [9] and in assay [10] was “inactive” each time.
With `CCC1Nc2cc(Cl)c(S(N)(=O)=O)cc2S(=O)(=O)N1` (stereo not given), the Potency result in assay [1], in assay [2], in [3], in assay [4], in assay [5] and in assay [6] was “inactive” each time. In addition, the Potency result in assay [7], in [8], in assay [9] and in [10] was “inactive” throughout.
`FC1(F)C(F)(F)C(F)(F)C2(F)C(F)(F)C(F)(F)C(F)(F)C(F)(F)C2(F)C1(F)F` (stereo not given): the Potency result in assay [1], in assay [2], in [3], in [4], in [5] and in [6] was “inactive” in each case. In addition, the Potency result in assay [7], in assay [8], in assay [9] and in assay [10] was “inactive” each time.
In the case of `COc1cc(C)nc(-n2nc(C)cc2OC)n1`, the Potency entry in assay [1], in [2], in assay [3], in assay [4], in [5] and in [6] was “inactive” throughout. In addition, the Potency entry in assay [7], in assay [8], in [9] and in [10] was “inactive” in each case.
Consider `OC1C(O)C(O)C(O)C(O)C1O` (stereo not given), for which the Potency entry in [1], in assay [2], in assay [3], in assay [4], in assay [5] and in [6] was “inactive” each time. Besides, the Potency result in assay [7], in assay [8], in assay [9] and in [10] was “inactive” throughout.
`O=C(O)c1ccc(S(=O)(=O)N(Cl)Cl)cc1`: the Potency entry in assay [1], in assay [2], in assay [3], in assay [4], in [5] and in assay [6] was “inactive” each time. Moreover, the Potency entry in assay [7], in assay [8], in assay [9] and in assay [10] was “inactive” in each case.
